Screening data from PubChem BioAssay.
Hits are enriched below; roughly 6.8% of the tested compounds scored in any of these assays.
Pf Dd2 inh: P. falciparum Dd2 growth inhibition; SYBR Green, 72 h; active compounds read low; activity change, % at 10 µM; 94,000 tested, 2.3% active; AID 1159554; in the data active = activity change below about -80%; inconclusive = no clear call, values can overlap the other calls
T cruzi growth-1: blocks T. cruzi growth in NIH3T3 culture | inhibition, % at 8.34 µM | T. cruzi beta-gal in NIH3T3, GalScreen luminescence, 90 h | AID 624255 | 77,000 tested, 5.9% active;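 active = mean inhibition above about 93%, with at least 55% of replicates each passing it, limit read from the data, passing the limit was not always enough; inconclusive = only one of those two conditions holds; inactive = neither condition holds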
C diff growth: inhibitors of Clostridium difficile growth | Clostridium difficile clinical isolate growth, OD600, 24 h; active compounds read low | growth activity, negative = inhibition, % at 16 µg/mL (by protocol) | 86,000 tested, 0.25% active;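 active = mean growth activity at or below -80% and every replicate also at or below -80%; inconclusive = mean at or below -80% but some replicate above -80%; inactive = mean growth activity above -80%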;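 note: 0% = DMSO wells and -100% = levofloxacin 16 µg/mL wells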
T cruzi growth-2: blocks T. cruzi growth in NIH3T3 host cells; shares compounds with T cruzi growth-1; T. cruzi beta-gal in NIH3T3, GalScreen luminescence, 90 h; 5,600 tested, 72% active; inhibition, % at 8.35 µM;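 active = mean replicate inhibition above about 95% and at least 55% of replicates individually reaching it, limit read from the data; inconclusive = only one of the two criteria is met; inactive = neither criterion is met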
T cruzi growth-3: blocks T. cruzi growth in NIH3T3 host cells; shares compounds with T cruzi growth-1; T. cruzi beta-gal in NIH3T3, GalScreen luminescence, 90 h; 5,600 tested, 21% active; inhibition, % at 2.09 µM; AID 651740;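 active = mean inhibition above about 95%, with at least 55% of replicates also reaching it, limit read from the data; inconclusive = meets just one of the two conditions; inactive = meets neither condition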;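 note: plate controls were neutral control median for no effect and positive control median for full effect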
NIH3T3 tox: kills mouse NIH/3T3 fibroblasts; shares compounds with T cruzi growth-1; NIH/3T3 viability, CellTiter-Glo ATP luminescence, 90 h; cytotoxicity (signal decrease), % at 8.35 µM; 5,600 tested, 14% active; AID 651742;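 active = mean signal decrease across replicates above about 35% based on untreated-well scatter, with enough replicates individually passing, limit read from the data; inconclusive = no rule stated though some were filed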;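 note: 0% = median of neutral control wells and 100% = median of positive control wells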
NIH3T3 tox 2: kills mouse NIH/3T3 fibroblasts | shares compounds with T cruzi growth-1 | NIH/3T3 viability, CellTiter-Glo ATP luminescence, 90 h | inhibition, % at 24.9 µM | 5,600 tested, 56% active | AID 651744;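 active = mean loss of cell viability signal at or above a set limit, and enough replicates individually reaching it; inconclusive = meets only the mean limit or only the replicate share; inactive = meets neither condition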;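 note: 0% = median of neutral control wells and 100% = median of positive control wells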
The depositor's hits bear a star; ? = inconclusive; nt = no result shown.

SMILES	Pf Dd2 inh	T cruzi growth-1	C diff growth	T cruzi growth-2	T cruzi growth-3	NIH3T3 tox	NIH3T3 tox 2
C[C@@H]1CN([C@@H](C)CO)C(=O)c2cc(NC(=O)NC3CCCCC3)ccc2O[C@@H](C)CCCCO[C@@H]1CN(C)Cc1ccncc1	-5.3	87.3	-7.6	nt	nt	nt	nt
COc1ccc(NC(=O)N(C)C[C@H]2Oc3c(NC(=O)Nc4ccc(F)cc4)cccc3C(=O)N([C@H](C)CO)C[C@H]2C)cc1	-2.9	6.8	2.6	nt	nt	nt	nt
CC(=O)N1CCCCN2[C@H](C1)[C@H](c1ccc(C#Cc3ccccc3F)cc1)[C@@H]2CO	17.5	74.7	-1.0	nt	nt	nt	nt
CC(C)(O)C#Cc1ccc([C@@H]2[C@H]3CN(Cc4ccccc4F)CCCCN3[C@H]2CO)cc1	4.9	26.1	12.6	nt	nt	nt	nt
O=C(Nc1cc(F)ccc1F)N1CCCCN2[C@@H](CO)[C@@H](c3ccc(-c4cncnc4)cc3)[C@@H]2C1	15.7	108.2*	-3.8	-6.0	-12.8	-30.9	-6.4
C[C@@H]1CN([C@H](C)CO)S(=O)(=O)c2ccc(C#CCC3CCCC3)cc2O[C@@H]1CN(C)C(=O)c1ccccn1	-59.3	109.9*	4.7	100.3*	29.3	51.2*	103.9*
COc1ccccc1-c1cnc2c(c1)C(=O)N([C@H](C)CO)C[C@H](C)[C@H](CN(C)Cc1ccc(F)cc1)O2	-22.1	nt	8.6	nt	nt	nt	nt
COc1ccccc1CNC(=O)C[C@@H]1CC[C@@H]2[C@H](COC[C@H](O)CN2Cc2ccc3c(c2)OCO3)O1	-52.2	150.3*	5.2	54.8	-21.8	-5.0	5.3
COCC(=O)N1CC[C@@H]2[C@@H](CO)N(C)c3ccc(-c4cccc(OC)c4)cc3[C@@H]21	1.5	97.0*	2.9	107.6*	76.0	8.6	1.7
C[C@H](CO)N1C[C@H](C)[C@@H](CN(C)Cc2ccccn2)Oc2cc(-c3ccncc3)ccc2S1(=O)=O	-50.1	109.2*	2.1	98.7*	105.5*	55.3*	88.2*
C[C@H](CO)N1C[C@H](C)[C@H](CN(C)Cc2ccncc2)Oc2cc(C3=CCCC3)ccc2S1(=O)=O	-29.0	107.9*	0.3	96.9*	88.4	20.6	43.5*
Cc1noc(C)c1NC(=O)N[C@H]1CC[C@H](CC(=O)N2CCN(C)CC2)O[C@@H]1CO	-16.3	-86.8	-7.5	nt	nt	nt	nt
O=C(Nc1ccc2c(c1)OCO2)N1[C@@H]2CNC[C@H]1C2c1ccc(/C=C/c2ccccc2)cc1 (stereo partly specified)	-70.1	nt	34.4	nt	nt	nt	nt
C[C@H](CO)N1C[C@H](C)[C@@H](CN(C)Cc2ccc(C(F)(F)F)cc2)Oc2ccc(NS(=O)(=O)c3ccccc3)cc2C1=O	-1.3	84.9	-6.2	nt	nt	nt	nt
C[C@H]1CN([C@@H](C)CO)S(=O)(=O)c2ccc(-c3ccc(F)cc3)cc2O[C@@H]1CN(C)C(=O)Nc1ccc(F)cc1	-32.3	118.6*	nt	103.3*	48.0	20.4	57.9*
COc1ccccc1CNC(=O)C[C@@H]1CC[C@@H]2[C@H](COC[C@H](O)CN2Cc2ccccc2)O1	-19.2	nt	9.6	nt	nt	nt	nt
C[C@@H]1CN([C@H](C)CO)C(=O)c2cc(NC(=O)Nc3ccc(C(F)(F)F)cc3)ccc2O[C@@H](C)CCCCO[C@H]1CN(C)S(=O)(=O)c1ccc(F)cc1	-48.2	89.6	nt	nt	nt	nt	nt
COCCNC(=O)C[C@@H]1CC[C@@H]2[C@H](COc3ccc(NC(=O)C4CCCC4)cc3C(=O)N2C)O1	18.4	23.5	-0.8	nt	nt	nt	nt
CCCC#Cc1ccc2c(c1)O[C@@H](CN(C)C(=O)c1cnccn1)[C@H](C)CN([C@@H](C)CO)S2(=O)=O	-19.9	70.3	1.3	nt	nt	nt	nt
CCNC(=O)Nc1ccc2c(c1)C(=O)N(C)[C@@H]1CC[C@H](CC(=O)NCCOC)O[C@@H]1CO2	13.7	6.0	3.3	nt	nt	nt	nt
CCNC(=O)[C@@H]1[C@@H](CO)[C@@H]2Cn3c(ccc(-c4ccccc4OC)c3=O)[C@@H]2N1CC	11.2	12.3	-2.7	nt	nt	nt	nt
O=C(Cc1ccncc1)Nc1ccc2c(c1)[C@H]1C[C@H](CC(=O)N3CCCCC3)O[C@@H](CO)[C@H]1O2	10.0	-21.1	0.7	nt	nt	nt	nt
C[C@H](CO)N1C[C@H](C)[C@H](CN(C)C(=O)Nc2ccccc2)OCc2ccccc2-c2c(n(C)c3ccccc23)C1=O	-14.2	48.7	nt	nt	nt	nt	nt
CCNC(=O)[C@@H]1[C@@H](CO)[C@@H]2Cn3c(ccc(-c4ccccc4OC)c3=O)[C@@H]2N1S(C)(=O)=O	1.3	111.3*	-1.0	-99.4	7.5	-26.0	-51.6
CO[C@H](C(=O)N(C)C[C@H]1OCc2ccccc2-c2ccccc2C(=O)N([C@@H](C)CO)C[C@H]1C)c1ccccc1	-12.6	44.0	-2.1	nt	nt	nt	nt
SMILES	Pf Dd2 inh	T cruzi growth-1	C diff growth	T cruzi growth-2	T cruzi growth-3	NIH3T3 tox	NIH3T3 tox 2
Cc1noc(C)c1S(=O)(=O)N(C)C[C@H]1OCCCC[C@H](C)Oc2ccc(NC(=O)C3CCCCC3)cc2C(=O)N([C@H](C)CO)C[C@H]1C	-58.7	32.2	3.3	nt	nt	nt	nt
COc1cccc(S(=O)(=O)N2CCCCN3[C@@H](CO)[C@@H](c4ccc(-c5cccnc5)cc4)[C@@H]3C2)c1	-61.0	68.1	-29.4	nt	nt	nt	nt
Cc1ccc(-c2ccc3c(c2)O[C@H](CN(C)C(=O)Nc2ccccc2)[C@H](C)CN([C@H](C)CO)S3(=O)=O)cc1	-26.6	nt	4.6	nt	nt	nt	nt
C[C@@H]1CN([C@H](C)CO)C(=O)c2cc(NS(=O)(=O)c3cccs3)ccc2O[C@@H](C)CCCCO[C@H]1CN(C)C(=O)C1CCCCC1	-46.8	nt	-15.9	nt	nt	nt	nt
Cc1noc(C)c1NC(=O)Nc1cccc2c1O[C@H](CN(C)C(=O)Nc1ccc(F)cc1)[C@H](C)CN([C@H](C)CO)C2=O	6.5	-28.0	-0.7	nt	nt	nt	nt
O=C(Nc1cc(F)ccc1F)N1CCCCN2[C@@H](CO)[C@H](c3ccc(-c4cncnc4)cc3)[C@@H]2C1	6.3	98.1*	-3.8	68.7	18.2	23.6	11.0
CC=Cc1ccc2n(c1=O)C[C@@H]1[C@@H](CO)[C@H](C(=O)NCCc3ccncc3)N(CCC(F)(F)F)[C@H]21 (mixture of isomers)	1.8	108.3*	1.1	-48.8	-39.1	-30.2	4.9
COc1ccc(NC(=O)Nc2ccc3c(c2)C(=O)N([C@@H](C)CO)C[C@H](C)[C@@H](CN(C)S(=O)(=O)c2ccc(C)cc2)OCCCC[C@H](C)O3)cc1	-70.0	101.8*	nt	104.9*	34.1	-2.5	4.0
CC(=O)N1[C@@H]2c3ccc(C4=CCCCC4)c(=O)n3C[C@H]1[C@H](CO)[C@H]2C(=O)N[C@H](C)c1ccccc1	nt	20.7	16.5	nt	nt	nt	nt
